Mtb hypoxia inh: inhibitors of hypoxia-regulated fluorescent reporter in Mycobacterium tuberculosis; M. tuberculosis hypoxia-regulated fluorescent reporter, fluorescence; fluorescence inhibition, % (concentration not given with the values); actives 0.1% (n = 300,000); AID 1159583; in the data active = fluorescence inhibition mostly above about 23%, no sharp cut-off; inactive = mostly below about 17%
CCHF vOTU inh: blocks the CCHF virus ovarian tumor domain protease; CCHFV vOTU protease, Pep-AMC fluorescence; inhibition, % at 11.5 µM; actives 0.55% (n = 370,000); in the data active = inhibition above about 30%; note: 0% = vehicle wells with enzyme and 100% = no enzyme wells
PriA SSB inh: blocks PriA binding to SSB C-terminal tail. inhibition, % at 33 µM. actives 0.6% (n = 430,000). AlphaScreen SSBct-PriA binding, biotinylated peptide; in the data active = inhibition mostly above about 37%, no sharp cut-off; inactive = mostly below about 20%;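 note: plate controls were negative control peptide for no effect and reference peptide for full effect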
VHR inh abs: DUSP3 (human) phosphatase inhibition; P51452; recombinant VHR phosphatase, pNPP absorbance; inhibition, % at 13.3 µM; actives 0.52% (n = 290,000); AID 1654; in the data active = inhibition above about 50%
Target sequence (P51452 whole entry, looked up): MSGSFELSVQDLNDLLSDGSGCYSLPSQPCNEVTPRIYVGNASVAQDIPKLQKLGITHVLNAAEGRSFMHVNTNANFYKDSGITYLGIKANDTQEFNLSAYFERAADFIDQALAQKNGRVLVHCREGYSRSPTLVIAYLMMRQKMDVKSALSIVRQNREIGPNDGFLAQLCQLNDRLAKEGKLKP
SARS 3CLpro inh: SARS-CoV 3CLpro protease inhibition; recombinant SARS-CoV 3CLpro, quenched FRET peptide cleavage; P0C6X7; actives 0.14% (n = 290,000); inhibition, % at 6 µM; in the data active = inhibition above about 12%
* marks the source's active call; other numbers are inactive results. Shown are actives, neighbours in structure and some others; about 1.3% of the full set was active somewhere.

Screening COc1cccc(C2CC(c3cccs3)=NN2C(=O)CSC2=NN3CCCC(=O)N=C3S2)c1OC (stereo not given) returned Mtb hypoxia inh 2.2, CCHF vOTU inh -2.2, PriA SSB inh 2.0, VHR inh abs 53.3* and SARS 3CLpro inh -1.8.
O=C1c2ccccc2-c2onc3c(N4CCN(CCO)CC4)cc(N4CCN(C(=O)c5ccco5)CC4)c1c23 was read as CCHF vOTU inh 21.0, PriA SSB inh 80.3*, VHR inh abs 10.8 and SARS 3CLpro inh -0.9.
For CC(C)c1ccc(NC(=O)Nc2c[nH]c3ccccc23)cc1 the results were PriA SSB inh 39.0*.
Screening CCc1[nH]nc(C(=O)N2CCCC(C(=O)c3cccc(OC(C)C)c3)C2)c1C (stereo not given) returned Mtb hypoxia inh -4.7, CCHF vOTU inh 10.5, PriA SSB inh -14.0, VHR inh abs 55.5* and SARS 3CLpro inh -2.0.
Screening COCCN1CCCc2ccc(N)cc21 returned PriA SSB inh 79.0*.
Screening COC(=O)c1sc2ccccc2c1S(=O)(=O)N(C)CC(=O)Nc1cccc(C(F)(F)F)c1 returned PriA SSB inh -9.0.
For Cc1c(Cl)cccc1S(=O)(=O)N1CC(S(=O)(=O)c2ccc(F)cc2)C1 the results were PriA SSB inh -8.0.
Screening O=C(NCc1cnn2ccccc12)c1csc(-c2ccccc2)n1 returned PriA SSB inh 5.0.
`O=C(NC1CCN(C(=O)Nc2cccc(F)c2)CC1)c1ccco1` gave CCHF vOTU inh 5.2, PriA SSB inh 57.6*, VHR inh abs 25.9 and SARS 3CLpro inh 1.8.
For N#C/C(=C\c1ccco1)C(=O)NCC1CCCO1 (stereo not given) the results were Mtb hypoxia inh -1.4, CCHF vOTU inh 35.6*, PriA SSB inh -5.2, VHR inh abs -10.1 and SARS 3CLpro inh 6.5.
For COC(=O)c1ccccc1NS(=O)(=O)c1ccc2c(c1)oc(=O)n2C the results were Mtb hypoxia inh 1.3, CCHF vOTU inh 9.7, PriA SSB inh -22.4, VHR inh abs 51.7* and SARS 3CLpro inh -1.7.
`O=[N+]([O-])c1cc(-c2ccc(/C=N\n3cnnc3)o2)cc([N+](=O)[O-])c1` gave CCHF vOTU inh 1.4, VHR inh abs -12.9 and SARS 3CLpro inh -4.8.
CCN(CC)C(=O)CC(c1ccc(N(C)C)cc1)c1c(OC)cc(OC)c2ccc(=O)oc12 (stereo not given) was read as Mtb hypoxia inh 15.6, CCHF vOTU inh 2.7, PriA SSB inh 13.5 and VHR inh abs 18.1.
O=C(NCc1ccc(Cl)cc1)Nc1ccc2c(c1)CCCN2C(=O)C1CC1 was read as PriA SSB inh -2.0.
For O=C(CCC(F)(F)F)Nc1cnn(C2CCOCC2)c1 the results were PriA SSB inh -4.0.
`COc1ccc(CN2CCOCCOCCOCCOCCOCC2)cc1` gave Mtb hypoxia inh 17.1, CCHF vOTU inh -18.5, PriA SSB inh 2.2, VHR inh abs 17.0 and SARS 3CLpro inh -1.6.
`COc1ccc(NC(=O)CCCN2C(=O)CN(C)C2=O)c(OC)c1` gave Mtb hypoxia inh 7.0, CCHF vOTU inh 1.6 and PriA SSB inh 56.9*.
`CC(=O)Nc1ccc(S(=O)(=O)Nc2ccc3c(c2)N(C(C)=O)CC3)cc1` gave PriA SSB inh 6.0.
Screening O=C(COC(=O)C1CC2CCCC(C1)C2=O)Nc1ccc(F)c(Cl)c1 (stereo not given) returned Mtb hypoxia inh 22.0*, CCHF vOTU inh 0.6 and PriA SSB inh 3.6.
For C[C@@H](C(=O)Nc1nc(-c2ccccn2)cs1)N1C(=O)C2CCCCC2C1=O (stereo not given in full) the results were CCHF vOTU inh 21.6, PriA SSB inh 81.0*, VHR inh abs -2.0 and SARS 3CLpro inh 4.8.
Screening O=C(Cn1cccn1)N1CC(S(=O)(=O)c2ccc(F)cc2)C1 returned PriA SSB inh 7.0.
`Cc1cccc(-n2cnc(C(=O)NNC(=O)Nc3ccc(Cl)cc3)c2)n1` gave PriA SSB inh 49.2.
COc1cc(OC)cc(C(=O)N2CCN(c3nccn3-c3cccc(Cl)c3)CC2)c1 was read as PriA SSB inh 40.0*.
For O=C1Nc2ccccc2C1(c1ccccc1)c1ccccc1 the results were Mtb hypoxia inh 3.9, CCHF vOTU inh 6.9, PriA SSB inh 11.7, VHR inh abs 16.6 and SARS 3CLpro inh 4.4.
Screening CCOCCn1c(=NC(=O)C(C)C)sc2cc(NC(C)=O)ccc21 returned PriA SSB inh 37.0*.
For O=[N+]([O-])c1ccc(NN=Cc2ccc[nH]2)cc1 the results were Mtb hypoxia inh 9.1 and PriA SSB inh 54.7*.
For O=C(O)c1ccnc(C(=O)O)c1 the results were Mtb hypoxia inh -3.5, CCHF vOTU inh -10.2, PriA SSB inh 56.9*, VHR inh abs 15.4 and SARS 3CLpro inh 1.1.
For O=C(/C=C/c1ccc(Br)o1)/C=C/c1ccc(Br)o1 the results were PriA SSB inh 39.0*.
Screening O=[N+]([O-])c1cc(-c2ccc(C=Nn3cnnc3)o2)cc([N+](=O)[O-])c1 returned Mtb hypoxia inh 43.3* and PriA SSB inh 13.7.
For O=C(Cn1c(=O)oc2ccccc21)NCc1cnn2ccccc12 the results were PriA SSB inh -3.0.
Screening O=C(CCS(=O)(=O)c1ccccc1)N1CCN(C(=O)[C@H]2C[C@@H]2c2ccc3c(c2)OCO3)CC1 returned PriA SSB inh -2.0.
`CCc1ccc(NC(=O)Nc2c[nH]c3ccccc23)cc1` gave PriA SSB inh 38.0*.
For Cc1cc2cc(CNC(=S)Nc3ccc(OC(F)F)cc3)ccc2[nH]1 the results were Mtb hypoxia inh 0.5, CCHF vOTU inh 1.7, PriA SSB inh 73.3*, VHR inh abs -11.0 and SARS 3CLpro inh 4.6.
For COc1cc(OC)cc(-c2noc(-c3sccc3S(=O)(=O)N(C)c3ccc(Cl)cc3)n2)c1 the results were PriA SSB inh -11.0.

Screening results: PubChem, several laboratories
